Results on 23 compounds are retold here after PubChem BioAssay (NCATS).

Inconclusive results are not listed. Where a call stands in place of a potency, no number is given. Activity calls are given as the source filed them. The call rests on the fitted dose curve; in most records, active means well fitted inhibition curve with a large enough effect; inconclusive means small, poorly fitted or top-dose-only effect; inactive means no such curve, though single readings can be large or run the other way. Where a SMILES comes first, the peptide text is derived from it.

Assay [1] concerns Zika virus NS2B-NS3 protease (unlinked complex). The experiment in a line: Primary screen GU Rhodamine qHTS for Zika virus inhibitors: Unlinked NS2B-NS3 protease assay (AID 1347159). Further: nearly all actives have a fitted effect of over 60% in size. The procedure, abridged: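 A qHTS format was used, with compound concentrations ranging up to 114 microM. Each compound was preincubated with 25 nM NS2B-NS3 protease, and the substrate was then added at 1.5 microM. Curves were fitted with a 4-parameter Hill model.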

Assay [2] concerns Zika virus NS2B-NS3 protease (linked construct). Kind of assay: Primary screen NINDS Rhodamine qHTS for Zika virus inhibitors (AID 1347160). Further: nearly all actives have a fitted effect of over 55% in size. The procedure, abridged: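 Kinetic fluorescence (Ex 480 nm, Em 540 nm) over 15 min with 1.5 microM Rhodamine110 peptide and 25 nM linked protease.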
Potency means the concentration at half of the fitted maximal effect.

As to `CC1NC(=O)CNC(=O)C(C(C)C)NC(=O)C2CCCN2C(=O)C(C(C)C)NC(=O)C(Cc2c[nH]c3ccccc23)NC1=O` (stereo not drawn) (cyclo(GAWVPV); configuration not given here), the Potency entry in assay [1] and in assay [2] was “inactive” each time. As to `COCC(=O)N1CCc2cc(-c3csc(NC(=O)c4cc(OC)cc(OC)c4)n3)ccc21`, the Potency entry in assay [1] and in assay [2] was “inactive” throughout. Turning to `C[C@]12CC[C@@H]3c4ccc(O[C@@H]5O[C@H](C(=O)O)[C@@H](O)[C@H](O)[C@H]5O)cc4CC[C@H]3[C@@H]1CCC2=O`, the Potency result in assay [1] and in assay [2] was “inactive” throughout. In the case of `OC[C@H]1O[C@@H](Oc2cc(O)cc(-c3cc4ccc(O)cc4o3)c2)[C@H](O)[C@@H](O)[C@@H]1O`, the Potency entry in assay [1] is “inactive”.

Consider `COc1cc2c(Nc3ccc(Cl)c(Cl)c3F)ncnc2cc1OCC1C[C@@H]2CN(C)C[C@@H]2C1` (stereo partly drawn), for which the Potency result in assay [1] and in assay [2] was “inactive” in each case. As to `COC(=O)C1=CO[C@@H](O[C@@H]2O[C@H](CO[C@@H]3O[C@H](COC(=O)/C=C/c4ccc(O)cc4)[C@@H](O)[C@H](O)[C@H]3O)[C@@H](O)[C@H](O)[C@H]2O)[C@@H]2C(CO)=CC[C@H]12`, the Potency entry in assay [1] and in assay [2] was “inactive” throughout. For `COc1cc(/C=C/CO)ccc1O[C@@H]1O[C@H](CO)[C@@H](O)[C@H](O)[C@H]1O`, the Potency entry in assay [1] and in assay [2] was “inactive” each time.

Regarding `C=C1C(=O)O[C@H]2[C@H]1[C@@H](OC(=O)C(C)CO)C[C@@]1(C)[C@H](O)CCC(=O)[C@H]21` (stereo partly drawn), the Potency result in assay [1] was “inactive”.

On to `COC1CC(=O)C23C(=O)NC(CC(C)C)C2C(C)C(C)=CC3/C=C(\C)CCC1O` (stereo not drawn), for which the Potency entry in assay [1] and in assay [2] was “inactive” throughout. Take `C/C=C(\C)C(=O)OC[C@H]1O[C@H](O[C@H]2O[C@H](CO)[C@@H](OC(=O)/C(C)=C/C)[C@H](O)[C@H]2O[C@@H]2O[C@H](CO)[C@@H](O)[C@H](O)[C@H]2O)[C@H](O[C@@H]2O[C@H](CO)[C@@H](O)[C@H](O)[C@H]2O)[C@@H](O)[C@@H]1O`: the Potency result in assay [1] and in assay [2] was “inactive” throughout. As to `COc1ccc(/C=C/C(=O)O[C@@H]2[C@@H](OC(C)=O)[C@@H](OC(C)=O)[C@H](O[C@H]3[C@@H]4C=CO[C@@H](O[C@@H]5O[C@H](CO)[C@@H](O)[C@H](O)[C@H]5O)[C@@H]4[C@@]4(CO)O[C@@H]34)O[C@H]2C)cc1O`, the Potency result in assay [1] and in assay [2] was “inactive” each time. With `C=C1[C@H]2[C@H](O[C@@H]3O[C@H](COC(=O)/C=C/c4cc(OC)c(O)c(OC)c4)[C@@H](O)[C@H](O)[C@H]3O)OC=C(C(=O)O)[C@H]2C[C@@H]1O`, the Potency entry in assay [1] and in assay [2] was “inactive” in each case.

For `COc1cc(N2CCC(O)CC2)ccc1Nc1cc(Nc2ccccc2S(=O)(=O)C(C)C)c2cc[nH]c2n1`, the Potency result in assay [1] is “inactive”.

Turning to `CC1CC(=O)C2=C(O1)OC1(C)CCC3C(C)(C)C=CC(=O)C3(C)C1C2` (stereo not drawn), the figures for the Potency in assay [1] and in assay [2] were 28.2 µM (active) and 12.6 µM (active), respectively. In the case of `C=C1CC2[C@]3(C)C(=C(O)C(=O)[C@@]2(C)[C@]2(C(=O)OC)C(=O)C(C)OC(=O)[C@@]12C)C(C)(C)C(=O)CC3O` (stereo partly drawn), the Potency result in assay [1] and in assay [2] was “inactive” each time.

As for `C[C@@H]1CC[C@]2(C(=O)O[C@@H]3O[C@H](CO)[C@@H](O)[C@H](O)[C@H]3O)CC[C@]3(C)C(=CCC4[C@@]5(C)C[C@@H](O)[C@H](O)C(C)(C)C5CC[C@]43C)C2[C@]1(C)O` (stereo partly drawn), the Potency result in assay [1] and in assay [2] was “inactive” each time. On to `O=C(OCc1cccc(O)c1O[C@@H]1O[C@H](CO)[C@@H](O)[C@H](O)[C@H]1O)C1(O)C(=O)C2C=CC1C1C=CC(=O)C(O)(C(=O)OCc3cccc(O)c3O[C@@H]3O[C@H](CO)[C@@H](O)[C@H](O)[C@H]3O)C21` (stereo partly drawn), for which the Potency result in assay [1] and in assay [2] was “inactive” throughout.

Regarding `CC1=CC(=O)CC(C)(CO[C@@H]2O[C@H](CO)[C@@H](O)[C@H](O)[C@H]2O)C1(O)/C=C/C(C)=C/C(=O)O` (stereo partly drawn), the Potency result in assay [1] and in assay [2] was “inactive” each time. Take `COc1cc(/C=C/C(=O)O[C@H]2[C@H](OC(=O)/C=C/c3cc(OC)c(O)c(OC)c3)O[C@H](CO[C@@H]3O[C@H](CO)[C@@H](O)[C@H](O)[C@H]3O)[C@@H](O)[C@@H]2O)ccc1O`: the Potency entry in assay [1] and in assay [2] was “inactive” in each case. Turning to `CCC(C)C(=O)O[C@@H]1[C@@H](O)[C@@H](O[C@H]2O[C@H](CO)[C@@H](O)[C@H](O)[C@H]2O)O[C@H](CO)[C@H]1O` (stereo partly drawn), the Potency result in assay [1] and in assay [2] was “inactive” throughout. With `C[C@@H](Nc1cc(NS(=O)(=O)N2CCC2)nc(SCc2cccc(F)c2F)n1)[C@@H](O)CO`, the Potency result in assay [1] and in assay [2] was “inactive” each time. Turning to `O=C1NC(Cc2ccc(O)cc2)C(=O)N2CCCC12` (stereo not drawn), the Potency result in assay [1] and in assay [2] was “inactive” throughout. With `COc1cc2c(cc1O)C1(Cc3ccc4c(c3C1=O)OCO4)N(C)CC2` (stereo not drawn), the Potency result in assay [1] and in assay [2] was “inactive” in each case.
